Compounds with a hit are over-represented: about 4.1% of the library has one in this group of screens.
rCAG RNA binder = binds r(CAG) RNA repeats; 370,000 tested, 1.3% active; inhibition, % at 3 µM; r(CAG) RNA repeat, TO-PRO-1 dye displacement fluorescence;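 active = inhibition above the plate cutoff, the mean of all test compounds on that plate plus 3 SD, cut at about 35% in these data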;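 also: higher means more dye released from RNA so lower well fluorescence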
PRMT1 inh = PRMT1 (human) inhibition, primary screen; inhibition, % at 2.79 µM; recombinant PRMT1, activity-based probe fluorescence polarization; 370,000 tested, 1.3% active; AID 652257;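 active = inhibition above about 21% made by adding two undisclosed values, limit read from the data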
Target sequence (Q99873 whole entry, looked up): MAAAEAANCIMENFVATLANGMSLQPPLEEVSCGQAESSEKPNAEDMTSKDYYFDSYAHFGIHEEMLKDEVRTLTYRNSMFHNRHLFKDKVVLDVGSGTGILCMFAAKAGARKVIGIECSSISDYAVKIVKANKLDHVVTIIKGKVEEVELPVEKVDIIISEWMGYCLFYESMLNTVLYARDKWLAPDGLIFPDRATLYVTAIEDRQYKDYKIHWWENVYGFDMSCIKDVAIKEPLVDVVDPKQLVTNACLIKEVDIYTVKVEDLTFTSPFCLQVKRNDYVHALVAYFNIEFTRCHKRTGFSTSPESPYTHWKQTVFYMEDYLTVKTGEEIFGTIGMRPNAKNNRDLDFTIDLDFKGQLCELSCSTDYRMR
UHRF1 MBD2 ctr = human UHRF1 methylated DNA binding inhibitors. AID 687016. 370,000 tested, 0.75% active. UHRF1 binding to methylated oligo, TR-FRET. inhibition, % at 4.4 µM. Q96T88; in the data active = inhibition above about 21%;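 also: UHRF1 SRA domain binding a hemimethylated CpG hairpin DNA probe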
MBD2 inh = MBD2-methylated oligo binding inhibition; TR-FRET, MBD2 binding to methylated oligonucleotide; inhibition, % at 4.4 µM; 370,000 tested, 0.31% active; AID 686964; in the data active = inhibition above about 13%
ABHD5-PLIN5 inh = ABHD5-PLIN5 protein interaction inhibition. Q00G26+Q8WTS1. Split G. princeps luciferase complementation, luminescence, 4 h. inhibition, % at 4 µM. 360,000 tested, 0.78% active;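 active = inhibition above the mean inhibition across every tested compound plus 3 SD, cut at about 22% in these data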
LEDGF integ inh = blocks HIV-1 LEDGF/p75-dependent DNA integration | TR-FRET IN-LEDGF/p75 DNA integration, Eu/Cy5 | inhibition, % at 3.7 µM | 370,000 tested, 0.64% active;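 active = inhibition above the screen-wide mean plus 3 SD, cut at about 13% in these data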;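 also: signal is the Cy5 over europium emission ratio at 671 and 618 nm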
Hits are given with their value.

How did O=C(CSc1nnnn1-c1ccccc1)Nc1ncc(Cc2ccccc2Cl)s1 do in these assays?
rCAG RNA binder: inactive; PRMT1 inh: inactive; UHRF1 MBD2 ctr: inactive; MBD2 inh: inactive; ABHD5-PLIN5 inh: inactive; LEDGF integ inh: inactive

How did COc1cc(F)cc(-c2ccc3c(c2)c(-c2cccs2)c(-c2cc(OC)cc(OC)c2)n3C)c1 do in these assays?
rCAG RNA binder: inactive; PRMT1 inh: inactive; UHRF1 MBD2 ctr: inactive; MBD2 inh: inactive; ABHD5-PLIN5 inh: inactive; LEDGF integ inh: inactive

Results for CN(C)CCCN(C(=O)c1ccc(S(=O)(=O)N2CCc3ccccc32)cc1)c1nc2ccc(Cl)cc2s1 ?
rCAG RNA binder: inactive; PRMT1 inh: 27; UHRF1 MBD2 ctr: inactive; MBD2 inh: inactive; ABHD5-PLIN5 inh: inactive; LEDGF integ inh: inactive

What do the screens show for `Oc1ccc(O)c(Cc2nc3ccccc3s2)c1`?
rCAG RNA binder: inactive; PRMT1 inh: 49.4; UHRF1 MBD2 ctr: inactive; MBD2 inh: inactive; ABHD5-PLIN5 inh: inactive; LEDGF integ inh: inactive

Results for CN(C)[C@@H]1CCN(c2ccc3c(c2)OCCCN(C2CC2)S3(=O)=O)C1 ?
rCAG RNA binder: inactive; PRMT1 inh: inactive; UHRF1 MBD2 ctr: inactive; MBD2 inh: inactive; LEDGF integ inh: inactive

How did COC(=O)c1ccc2nc(-c3cccc(Br)c3)c(Cc3ccsc3)n2c1 do in these assays?
rCAG RNA binder: inactive; PRMT1 inh: inactive; UHRF1 MBD2 ctr: 21; MBD2 inh: inactive; ABHD5-PLIN5 inh: inactive; LEDGF integ inh: inactive

What do the screens show for `CCN(CC)S(=O)(=O)c1ccc(NC(=O)COC(=O)c2ccc(Br)o2)cc1`?
rCAG RNA binder: inactive; PRMT1 inh: inactive; UHRF1 MBD2 ctr: inactive; MBD2 inh: inactive; ABHD5-PLIN5 inh: inactive; LEDGF integ inh: inactive

What do the screens show for `c1ccc2sc(-c3csc4c3CCNC4)nc2c1`?
PRMT1 inh: inactive; UHRF1 MBD2 ctr: inactive; MBD2 inh: inactive; LEDGF integ inh: inactive

What do the screens show for `O=C(O)c1cccc(N/N=C/c2cccc3ccccc23)c1`?
rCAG RNA binder: inactive; PRMT1 inh: inactive; UHRF1 MBD2 ctr: 41.6; MBD2 inh: inactive; ABHD5-PLIN5 inh: inactive; LEDGF integ inh: inactive

Results for COc1ccc(-n2cccc2/C=C2\C(=N)N3N=C(c4ccco4)SC3=NC2=O)cc1 ?
rCAG RNA binder: 51; PRMT1 inh: inactive; UHRF1 MBD2 ctr: inactive; MBD2 inh: inactive; ABHD5-PLIN5 inh: inactive; LEDGF integ inh: inactive

Results for C=CCc1c(C)nc(-c2ccccc2)nc1N/N=C/c1ccncc1 ?
rCAG RNA binder: inactive; PRMT1 inh: inactive; UHRF1 MBD2 ctr: inactive; MBD2 inh: inactive; ABHD5-PLIN5 inh: inactive; LEDGF integ inh: inactive

How did O=C(NCc1ccco1)[C@@H]1CSC2c3ccccc3C(=O)N21 (some centres not stated) do in these assays?
rCAG RNA binder: inactive; PRMT1 inh: 21; UHRF1 MBD2 ctr: inactive; MBD2 inh: inactive; ABHD5-PLIN5 inh: inactive; LEDGF integ inh: inactive

How did O=C(NC1CCCCN(Cc2cccc(Cl)c2)C1=O)c1ccc(F)c(F)c1 (configuration not stated) do in these assays?
rCAG RNA binder: inactive; PRMT1 inh: inactive; UHRF1 MBD2 ctr: inactive; MBD2 inh: inactive; LEDGF integ inh: inactive

How did COc1ccc(/C(C)=N/Nc2ncc(Cl)cc2Cl)c(O)c1 do in these assays?
rCAG RNA binder: inactive; PRMT1 inh: inactive; UHRF1 MBD2 ctr: 24; MBD2 inh: inactive; ABHD5-PLIN5 inh: inactive; LEDGF integ inh: inactive

Results for CCOc1ccc(/C=N/n2c(-c3n[nH]c4c3CCC4)n[nH]c2=S)cc1 ?
rCAG RNA binder: inactive; PRMT1 inh: inactive; UHRF1 MBD2 ctr: inactive; MBD2 inh: inactive; LEDGF integ inh: inactive

How did COc1ccc(CCNC(=O)Nc2cccs2)c(OC)c1 do in these assays?
rCAG RNA binder: inactive; PRMT1 inh: 23; UHRF1 MBD2 ctr: inactive; MBD2 inh: inactive; ABHD5-PLIN5 inh: inactive; LEDGF integ inh: inactive

What do the screens show for `O=C(Cn1c(-c2ccccc2Cl)nc2ccccc21)Nc1cccc(Cl)c1`?
rCAG RNA binder: inactive; PRMT1 inh: inactive; UHRF1 MBD2 ctr: inactive; MBD2 inh: inactive; ABHD5-PLIN5 inh: inactive; LEDGF integ inh: inactive

What do the screens show for `CCOC(=O)/C=C(\C)Sc1cc(=O)oc2ccccc12`?
rCAG RNA binder: inactive; PRMT1 inh: inactive; UHRF1 MBD2 ctr: inactive; MBD2 inh: inactive; ABHD5-PLIN5 inh: inactive; LEDGF integ inh: inactive

Assay outcomes (PubChem)
